# Screening results deposited in PubChem BioAssay by National Center for Advancing Translational Sciences (NCATS).
# USP2a inh: USP2a (human) protease inhibition; O75604; USP2 core, Ub-CHOP2 coupled fluorogenic reporter, 485/531; Potency, µM (highest dose often 38.3 µM), for inactives: at the highest dose activity change, negative = inhibition, actives largely listed as inhibitors; actives 0.01% (n = 330,000);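 also: plate controls were DMSO wells for no effect and full inhibition by NEM control for full effect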
# Target sequence (O75604 whole entry, looked up): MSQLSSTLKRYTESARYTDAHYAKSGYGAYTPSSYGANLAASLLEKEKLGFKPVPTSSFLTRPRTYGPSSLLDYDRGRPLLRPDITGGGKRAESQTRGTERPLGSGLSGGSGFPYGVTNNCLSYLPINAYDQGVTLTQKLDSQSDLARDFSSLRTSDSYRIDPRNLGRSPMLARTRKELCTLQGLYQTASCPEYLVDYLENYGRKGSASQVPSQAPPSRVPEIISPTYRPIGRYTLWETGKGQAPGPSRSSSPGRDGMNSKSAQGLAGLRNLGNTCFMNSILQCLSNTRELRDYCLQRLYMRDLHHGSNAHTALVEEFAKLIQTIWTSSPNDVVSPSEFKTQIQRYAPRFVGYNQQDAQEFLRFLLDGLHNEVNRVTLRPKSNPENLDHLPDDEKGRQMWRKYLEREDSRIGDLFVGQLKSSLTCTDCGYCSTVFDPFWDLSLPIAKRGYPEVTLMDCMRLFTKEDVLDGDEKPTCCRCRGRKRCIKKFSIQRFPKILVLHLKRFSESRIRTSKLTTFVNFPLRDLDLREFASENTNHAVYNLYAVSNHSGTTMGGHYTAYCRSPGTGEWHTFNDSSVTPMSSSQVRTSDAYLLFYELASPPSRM
#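 Deubiquitinase activity read as fluorescence (485/531 nm) after Ub-CHOP2 cleavage activates the enterokinase reporter on its substrate; USP2 core 10nM, Ub-CHOP2 and substrate 25nM each, 30min compound preincubation then 60min RT; data normalized to NEM, curves fitted.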
# ClpP mod: qHTS Assay for Activators of ClpP; ATP-dependent Clp protease proteolytic subunit (Bacillus subtilis (strain 168)), P80244; purified B. subtilis ClpP, FRET peptide cleavage, 20 min; Potency, µM (titrated, usually from 57.5 µM), for inactives: top-dose activity change, negative = active; actives 1.9% (n = 340,000); active = well fitted falling curve with a large enough effect; inconclusive = small, poorly fitted or top-dose-only effect; inactive = no such curve, though single readings can be large or run the other way; also: the source files actives as falling curves though it sought activators and does not explain the sign; nearly all actives have a fitted effect of over 65% in size
# Target sequence (P80244 whole entry, looked up): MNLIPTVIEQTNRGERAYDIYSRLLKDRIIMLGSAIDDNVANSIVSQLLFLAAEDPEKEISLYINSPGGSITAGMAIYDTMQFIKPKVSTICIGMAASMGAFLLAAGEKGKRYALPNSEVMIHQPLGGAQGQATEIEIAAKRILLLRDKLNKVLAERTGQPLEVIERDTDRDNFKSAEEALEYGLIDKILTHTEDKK
#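 FRET quenching reversal measured ClpP activation: 10 microg/mL B. subtilis ClpP at pH 8 with the FRET-FV decapeptide, read at 430 nm after 320 nm excitation. The 20-min minus 0-min signal was scaled between DMSO/no-enzyme wells and ADEP (5.8 microM final).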
# p53 reactivation: mutant p53 re-activation in reporter cells | AID 504706 | actives 0.063% (n = 320,000) | Potency, µM (series often up to 92.2 µM), for inactives: top-dose activity change, positive = activation, hits mostly activators | H1299 p53-A138V BP100-luciferase reporter, luminescence, 24 h; also: % of control where 0% means no effect; nearly all actives have a fitted effect of over 45% in size
#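 p53-null H1299 cells stably carrying temperature-sensitive p53-A138V and a BP100-luciferase reporter were pinned with compounds (4-point, 1:5 series) and held 24 hrs at 37 deg C. Luminescence was read 10 min after detection reagent.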
# Mm-Cpn inhibitor: M. maripaludis TRiC chaperonin inhibition | purified Mm-Cpn ATPase, ADP Transcreener TR-FRET | Potency, µM (highest dose often 76.9 µM), without a hit: top-dose activity, negative = inhibition, hits mostly inhibitors | actives 0.031% (n = 330,000); also: % is scaled to controls: 0 for no effect and ±100 for the full control effect; nearly all actives have a fitted effect of over 80% in size
#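 25 nM Mm-CPN + cpd, 10 min 37°C; + 10 uM ATP, 30 min 37°C; buffer 30 mM Tris pH 7.4, 100 mM KCl, 5 mM MgCl2, 1 mM DTT; Transcreener ADP HTRF detection 30 min RT.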
# a7 integrin act: activates integrin-mediated alleviation for muscular dystrophy. alpha7betagal myoblasts, beta-gal FDG fluorescence, 48 h. Potency, µM (top dose mostly 38.3 µM), for the others: at the highest dose activation, hits mostly activators. actives 0.064% (n = 350,000). AID 624291;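 also: 100% = response of the positive control SU9516; nearly all actives have a fitted effect of over 60% in size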
#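 Alpha7betagal+/- myoblasts (passage 13) were plated 16-24 hr, then exposed to compounds (1:260 dilution of DMSO stock) for 48 hours at 37C. After MPER lysis, β-galactosidase reporter activity was read as FDG fluorescence (ex 480/em 540) after 30 minutes.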
# Eya2 inh: blocks the phosphatase activity of human Eya2; recombinant Eya2, OMFP fluorescence dephosphorylation (OMFP is methylfluorescein phosphate); O00167; Potency, µM (doses to about 76.9 µM), for the others: top-dose activity, negative = inhibition, actives largely listed as inhibitors; actives 0.006% (n = 330,000); also: % is scaled to controls: 0 for no effect and ±100 for the full control effect
#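 Eya2 protein (added as 0.2 uM solution) was preincubated with compound for 10 min at ambient temperature in 50 mM HEPES pH 7.5, 50 mM NaCl, 5 uM MgCl2, 0.05% BSA, 1 mM DTT. OMFP (added at 50 uM) then reacted 10 min; fluorescence read at 485/525 nm.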
# Starred values were filed as active, the others as inactive; ? = inconclusive; · = no result given; [ ] = remark or other dose. The sample as a whole holds a higher share of hits than the screen did. Unless noted, calls follow the shape of the dose curve; as a rule, active = well fitted curve in the direction sought with a large enough effect; inconclusive = small, poorly fitted or top-dose-only effect, or another doubt; inactive = no such curve, though single readings can be large; an effect the other way counts as inactive or inconclusive. Potency is read from the fitted curve at half-maximal effect.
SMILES,USP2a inh,ClpP mod,p53 reactivation,Mm-Cpn inhibitor,a7 integrin act,Eya2 inh
COc1ccc(CCNC(=O)c2c(O)c3cc(OC)c(OC)cc3[nH]c2=O)cc1OC,·,-8.9%,·,·,-15.2%,·
O=C(CNC(=O)C1CCCCC1)OCC(=O)c1ccc([N+](=O)[O-])cc1,·,-5.4%,·,·,·,·
Cc1ccc(Cl)cc1N1CCN(C(=O)Cn2cnc3sc(C)c(S(=O)(=O)N4CCC(C)CC4)c3c2=O)CC1,·,2.8%,·,·,·,·
COc1ccc(-c2nnc(-c3cc4c(ccc5ccccc54)oc3=O)o2)cc1,3.6%,?,?,-1.0%[15.4 µM],-2.5%,7.2%
C=C1C=C(C(F)F)n2ncc(C(=O)NC(C)CC)c2N1 (centres undefined),·,-0.5%,·,·,·,·
O=C(Nc1ccccc1-c1nnc(SCc2ccccc2Cl)o1)c1ccccc1,1.7%,20µM*,-3.9%,-0.4%,0.2%,-24.4%
O=C(NCc1ccccc1)Nc1cccc2ccccc12,5.8%,-16.8%,-3.2%,-5.4%,-8.3%,-2.5%
O=C(COc1ccccc1[N+](=O)[O-])Nc1cc(Cl)ccc1C(=O)O,1.2%,1.6%,-2.0%,44.7µM*,0.0%,4.5%
Cc1ccc2c(c1)N(CCC(=O)NC(C)C)C(=O)CO2,-0.9%,28.2µM*,1.3%,1.3%,10.9%,5.2%
CN1CCC(=NNC(=O)C(=O)NC2CCCCC2)CC1,1.5%,0.9%,1.5%,-1.1%,-12.4%,22.3%
Cc1ccc(-n2nc3c(c2NC(=O)c2ccc4c(c2)OCO4)CS(=O)(=O)C3)cc1,-1.0%,-3.0%,-6.2%,-1.3%,?,4.8%
COc1cc2[nH]c3c(N4CCN(c5ccc(Cl)cc5)CC4)ncnc3c2cc1OC,1.9%,25.1µM*,-0.6%,-5.3%,-19.4%,-11.7%
COc1cc2c(cc1NC(=O)Nc1cccc(C)c1)oc1ccccc12,-1.4%,28.2µM*,-4.5%,-4.8%,24.3%,-12.3%
COc1cccc(NC(=O)COc2ccccc2C(=O)Nc2ccccc2)c1,·,3.4%,·,·,·,·
CCCCN(C)C(=O)c1ccc2c(c1)N(Cc1cccc(Cl)c1)C(=O)c1ccccc1S2=O (centres undefined),·,1.2%,·,·,·,·
CCOc1ccc2cc(C#N)c(SCC(=O)N3CCOCC3)nc2c1,1.2%,25.1µM*,?,-29.7%,20.0%,-29.1%
O=C(O)c1cccc(N2CCCC2=O)c1,9.2%,-0.2%,-12.6%,0.4%,17.1%,4.5%
N#Cc1cnc2c(-c3ccccc3)c(-c3ccccc3)nn2c1N,2.1%,31.6µM*,0.2%,-9.8%,14.2%,-2.3%
CC(=O)Nc1nc2n(n1)C(c1ccccc1)C=C(c1ccccc1)N2 (centres undefined),9.3%,28.2µM*,8.8%,-8.2%,3.7%,10.0%
O=C(OCC(=O)N1CCN(C(=O)COC(=O)c2ccccc2NCCO)CC1)c1ccccc1NCCO,·,3.8%,·,·,15.8%,·
COC(=O)c1cc(C)nc2c1c(C)nn2-c1ccccc1,-3.5%,-7.7%,?,-1.1%,22.3%,5.4%
O=C(COc1ccccc1)Nc1cccc(-c2nc3cc4ccccc4cc3[nH]2)c1,-8.4%,6.31µM*,26.4%,-7.9%,-14.4%[7.66 µM],-10.0%
COc1ccc(C)cc1NC(=O)C(OC(=O)c1cnc(C)cn1)c1ccccc1 (centres undefined),2.8%,3.3%,6.4%,1.1%,-7.1%,21.2%
O=C(CSc1ccc(Cl)cc1)Nc1ccc(-c2nc3ccccc3[nH]2)cc1,0.4%,25.1µM*,2.6%,-3.5%,-31.9%,-8.1%
O=C(CSc1nnc2ccc(-c3ccccn3)nn12)Nc1ccccc1,0.2%,36.3%,6.9%,-0.1%,17.7%,2.7%
SMILES,USP2a inh,ClpP mod,p53 reactivation,Mm-Cpn inhibitor,a7 integrin act,Eya2 inh
O=S(=O)(c1cccc(-c2cn3cc(Cl)ccc3n2)c1)N1CCOCC1,1.4%,28.2µM*,-11.7%,-23.0%,-20.4%,-11.2%
Cc1ccc2[nH]c(=O)c(C(c3nnnn3CC3CCCO3)N3CCOCC3)cc2c1 (centres undefined),-0.6%,22.4µM*,-4.3%,-0.2%,4.6%,13.9%
Oc1ccc(CNc2cccc(F)c2F)c2cccnc12,1.3%,·,·,0.5%,·,-13.3%
Fc1ccc(N2N=C(c3cccs3)CC2c2ccccc2)cc1 (centres undefined),1.5%,·,2.0%,-2.1%,7.3%,9.5%
O=C(O)C1C2C=CC(O2)C1C(=O)NCc1ccc2c(c1)OCO2 (centres undefined),1.4%,-1.1%,6.0%,-0.5%,-1.6%,11.1%
CC(=O)Nc1c(S(=O)(=O)c2ccccc2)c2nc3ccccc3nc2n1Cc1ccccc1,1.6%,15.8µM*,0.5%,0.3%,-3.4%,-6.1%
O=C(CCC(=O)N1CCN(C2CCCCC2)CC1)Nc1nnc(C(F)(F)F)s1,0.5%,12.6µM*,1.8%,-0.8%,34.4%,22.0%
COc1cc(NC(C)=O)c2ncccc2c1[N+](=O)[O-],-0.6%,22.4µM*,2.6%,1.8%,8.9%,5.6%
Cc1cc(NC(=O)CSc2nc3c([nH]c4ccccc43)c(=O)n2-c2cccc(C(F)(F)F)c2)no1,2.5%,28.2µM*,12.9%,-1.1%,-5.8%,-31.0%
COc1cc2c(cc1NC(=O)c1cc(-c3ccncc3)nc3ccccc13)oc1ccccc12,2.7%,-24.7%,-4.8%,-1.3%,-10.9%,7.3%
Nc1[nH]c(=S)nc2nnsc12,·,0.1%,·,·,·,·
O=C1CC(C(=O)Nc2ccc(C(=O)O)cc2)C(c2ccccc2)O1 (centres undefined),2.4%,-2.6%,11.1%,0.2%,0.3%,14.6%
CC(C)(C)OC(=O)N1CCN(c2nc(-c3cccs3)nc3ccccc23)CC1,·,-10.0%,·,·,·,·
COC(=O)c1cc(COc2ccc3c4c(c(=O)oc3c2)CCCC4)c(C)o1,-1.1%,-14.6%,-0.8%,0.2%,-22.0%,-15.2%
CCCNC(=O)c1ccc2c(c1)sc1nc(-c3ccc(C)cc3)cn12,·,31.6µM*,·,·,·,·
COc1ccc(NC(=O)Nc2nnc(-c3cccs3)s2)cc1,-3.1%,-4.7%,26.9%,1.1%,-15.5%,2.8%
COc1ccc(C(=O)C[n+]2ccc(Cl)c3ccc(Cl)cc32)cc1,·,-0.3%,·,·,·,·
CCC(C)NC(=O)c1cn(-c2cccc(C)n2)cn1 (centres undefined),2.5%,31.6µM*,14.1%,0.3%,-9.4%,-1.4%
CCOc1cc2[nH]c(=O)n(CCCN3CCCC3=O)c(=O)c2cc1OCC,-0.6%,11.2µM*,8.2%,-1.6%,-0.4%,-3.9%
CC(C)(C)c1ccc(CSc2nnc(-c3ccccc3NC(=O)c3ccccc3)o2)cc1,0.0%,28.2µM*,-0.4%,-3.5%,20.3%,-2.4%
C=C(C)COc1ccc(-c2nc(N)nc(C)c2-c2ccc(OC)cc2)c(O)c1,-1.0%,25.1µM*,5.0%,?,-17.7%,-17.2%
